Compound activity from PubChem BioAssay.
LGR2 inh – blocks bursicon-induced cAMP signaling via Drosophila LGR2 | inhibition, % at 9.99 µM | HEK293 LGR2, CRE-luciferase, bursicon-stimulated, 4 h | actives 0.35% (n = 380,000);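 active means drop in luminescence signal, shown as inhibition above about 50% in the replicate tests, limit read from the data, passing the limit was not always enough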;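 further: agonist challenge used bursicon conditioned medium at about half maximal strength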
CF NFkB block – inhibitors of cystic fibrosis induced NF-kB; KKLEB NF-kB-GFP reporter, PAF-induced, GFP fluorescence overnight; AID 588850; inhibition, % at 5 µM; actives 0.86% (n = 360,000);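 active means at least 50% inhibition at 5 µM, scaled per plate between neutral and stimulator controls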;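 further: PAF is a Pseudomonas aeruginosa culture filtrate used as stimulus; plate controls were PAF-stimulated DMSO wells for no effect and unstimulated DMSO wells for full effect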
KKLEB cytotox – counter-screen for CF NF-kB inhibitors: cytotoxicity; KKLEB CF airway cells viability, ATPlite luminescence, overnight; stronger effect = lower value; cells stimulated with P. aeruginosa culture filtrate; actives 0.36% (n = 360,000); activity change (cytotoxicity), % at 5 µM;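 active means corrected activity change at or below -50% at 5 µM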
TROY NFkB inh – TROY signaling inhibition; Q293 LMP1-TROYcd NF-kB luciferase reporter, 4 h; inhibition, % at 10 µM; actives 0.98% (n = 360,000);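 active means compounds whose plate-normalised and pattern-corrected inhibition of the luciferase reporter signal at the single screening dose is 50% or more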
EWS-Fli inh – blocks EWS/Fli oncoprotein-driven transcription; A673 NR0B1-luciferase reporter, viability-normalised; inhibition, % at 12.6 µM; actives 0.67% (n = 350,000);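 active means mean inhibition of at least 50% after viability correction, with every replicate also passing that limit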;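 further: firefly luciferase signal divided by Alamar Blue viability fluorescence both relative to DMSO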
TWEAK-Fn14 inh – blocks TWEAK-Fn14 interaction in a reporter cell assay | AID 1159606 | inhibition, % at 10 µM | actives 2% (n = 360,000) | TWEAK-stimulated Fn14 reporter cells, luciferase luminescence, 8 h; in the data active means inhibition above about 50%
Active calls of the source: *. Compounds with a hit are over-represented: about 2.6% of the library has one in this group of screens.

What do the screens show for `CC(C)CCn1c(SCC(=O)N2CC(=O)Nc3ccccc32)nc2scc(-c3cccs3)c2c1=O`?
CF NFkB block: -2; KKLEB cytotox: -1; TROY NFkB inh: 6; TWEAK-Fn14 inh: 15

What do the screens show for `O=C(C[C@H]1C[C@@H]2c3cc(NC(=O)C4CCC4)ccc3O[C@@H]2[C@H](CO)O1)NC1CCCC1`?
LGR2 inh: -42; EWS-Fli inh: -5

What do the screens show for `CO[C@H]1CN(C)C(=O)c2ccc(NS(C)(=O)=O)cc2OC[C@@H](C)N(Cc2ccccn2)C[C@@H]1C`?
LGR2 inh: 5; EWS-Fli inh: 9

Results for Fc1ccc(-c2nnc(-c3ccc(Cl)cc3Cl)o2)cc1 ?
LGR2 inh: 3; CF NFkB block: -52; KKLEB cytotox: -55*; TROY NFkB inh: -20; EWS-Fli inh: 39; TWEAK-Fn14 inh: 56*

What do the screens show for `CO[C@@H]1CN(C)C(=O)c2ccc(NC(=O)C3CCC3)cc2OC[C@H](C)N(Cc2nccs2)C[C@@H]1C`?
LGR2 inh: 1; EWS-Fli inh: 4

Results for CN1/C(=C\C(=S)NC(=O)c2ccc([N+](=O)[O-])cc2)C(C)(C)c2ccccc21 ?
LGR2 inh: 12; CF NFkB block: -19; KKLEB cytotox: 9; TROY NFkB inh: -27; TWEAK-Fn14 inh: 58*

What do the screens show for `CCC(=O)Nc1ccc2c(c1)C(=O)N(C)C[C@@H](OC)[C@@H](C)CN(C(=O)C1CC1)[C@@H](C)CO2`?
LGR2 inh: 8; EWS-Fli inh: -4

How did Cc1ccccc1NS(=O)(=O)c1cc(C(=O)Nc2cccc([N+](=O)[O-])c2)ccc1C do in these assays?
LGR2 inh: 32; CF NFkB block: -7; KKLEB cytotox: -12; TROY NFkB inh: 59*; EWS-Fli inh: -2; TWEAK-Fn14 inh: 67*

Results for Cc1cc(NC2CCCC2)n2ncc(-c3ccccc3)c2n1 ?
LGR2 inh: 63*; CF NFkB block: 8; KKLEB cytotox: -42; TROY NFkB inh: 81*; EWS-Fli inh: 62*; TWEAK-Fn14 inh: 90*

Results for CCS(=O)(=O)c1c([N+](=O)[O-])ncn1C ?
LGR2 inh: 5; CF NFkB block: 16; KKLEB cytotox: 12; TROY NFkB inh: 7; EWS-Fli inh: -3; TWEAK-Fn14 inh: 18

What do the screens show for `O=C(COc1ccc(Cl)cc1Cl)Nc1ccccn1`?
LGR2 inh: 100*; CF NFkB block: -3; KKLEB cytotox: -92*; TROY NFkB inh: 89*; EWS-Fli inh: 60*; TWEAK-Fn14 inh: 108*

Results for O=C1c2ccccc2C(Nc2ccc3c(c2)OCCO3)N1c1ccccn1 (stereo unspecified) ?
LGR2 inh: -8; CF NFkB block: -37; KKLEB cytotox: 4; TROY NFkB inh: 46; EWS-Fli inh: 6; TWEAK-Fn14 inh: 63*

How did C[C@H](CO)N1C[C@H](C)[C@H](CN(C)C(=O)Cc2ccccc2)OCCCC[C@H](C)Oc2ccc(N(C)C)cc2C1=O do in these assays?
LGR2 inh: -18; EWS-Fli inh: -2

Results for N/C(=N\OC(=O)c1cccc(C(F)(F)F)c1)c1cnccn1 ?
LGR2 inh: -20; CF NFkB block: -17; KKLEB cytotox: 2; TROY NFkB inh: -87; EWS-Fli inh: -72; TWEAK-Fn14 inh: -15

Results for N#C[C@@H]1[C@@H](c2ccccc2)[C@H](CO)N1C(=O)Cc1ccccn1 ?
LGR2 inh: -17; EWS-Fli inh: 6

Results for CCCOc1ccccc1C1CC(=O)Nc2cc3c(cc21)OCCO3 (stereo unspecified) ?
CF NFkB block: 33; KKLEB cytotox: 1; TROY NFkB inh: 48; TWEAK-Fn14 inh: 55*

What do the screens show for `CO[C@H]1CN(C)C(=O)c2cc(NC(=O)C3CC3)ccc2OC[C@H](C)N(C(=O)c2cnccn2)C[C@@H]1C`?
LGR2 inh: -9; EWS-Fli inh: 0
